# The sample as a whole holds a higher share of hits than the screen did.
# FBPA Giardia inh: blocks Giardia fructose-bisphosphate aldolase activity. A8B2U2. Potency, µM (series often up to 59.6 µM), for the others: at the highest dose activity, negative = inhibition, most hits filed as inhibitors. 290,000 tested, 0.71% active. purified Giardia FBPA; also: potency is read from the fitted curve at half-maximal effect; % is scaled to controls: 0 for no effect and ±100 for the full control effect; nearly all actives have a fitted effect of over 55% in size
# Target sequence (A8B2U2 whole entry, looked up): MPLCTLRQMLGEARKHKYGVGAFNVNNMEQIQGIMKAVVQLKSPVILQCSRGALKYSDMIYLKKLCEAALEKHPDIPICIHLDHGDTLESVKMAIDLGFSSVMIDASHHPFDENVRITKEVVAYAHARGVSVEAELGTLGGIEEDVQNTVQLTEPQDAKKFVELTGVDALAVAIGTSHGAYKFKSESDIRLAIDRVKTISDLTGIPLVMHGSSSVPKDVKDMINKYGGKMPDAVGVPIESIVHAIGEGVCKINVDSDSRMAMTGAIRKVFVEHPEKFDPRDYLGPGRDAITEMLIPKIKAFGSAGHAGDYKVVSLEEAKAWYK
#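 40 nM FBPA preincubated 10 min at RT with compound (up to 57.5 uM final), then substrate plus GAPDH/TPI/NAD/arsenate coupling and diaphorase/resazurin added. Fluorescence read after 20 min at RT, 525/598 nm.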
# Sm TGR block: inhibitors of Schistosoma mansoni thioredoxin glutathione reductase | purified TGR, DTNB reduction, TNB absorbance 405 nm | Potency, µM (top dose mostly 114 µM), inactives show top-dose activity change, negative = inhibition, actives largely listed as inhibitors | 360,000 tested, 3% active; also: potency is read from the fitted curve at half-maximal effect; % is scaled to controls: 0 for no effect and ±100 for the full control effect; nearly all actives have a fitted effect of over 60% in size
#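 Kinetic colorimetric format: TGR-catalysed, NADPH-driven DTNB reduction monitored via TNB absorbance. Enzyme dispensed at 20 nM; compound exposure 15 min at room temperature before reaction start.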
# LmPK inh: inhibitors of Leishmania mexicana pyruvate kinase. Q27686. purified LmPK, Kinase-Glo ATP luminescence, 1 h. Potency, µM (titrated, usually from 57.5 µM), inactives show top-dose activity change, negative = inhibition, hits mostly inhibitors. 290,000 tested, 0.37% active; also: potency is read from the fitted curve at half-maximal effect; % is scaled to controls: 0 for no effect and ±100 for the full control effect
#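 ATP generated from ADP (0.1 mM) and PEP (0.5 mM) by 0.1 nM LmPK over 1 h at room temperature (pH 7.2 imidazole buffer) was detected by coupled luciferase luminescence. Values were normalized to uninhibited and no-enzyme wells.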
# Cycloheximide cs: counter-screen hit for Shiga toxin inhibitors, cycloheximide | cell reporter, cycloheximide protein synthesis inhibition counterscreen | max response, % | 300,000 tested, 12% active | AID 2314; in the data active = max response mostly above about 13%, no sharp cut-off; inactive = mostly below about 14%; also: read at 38.3 µM for the half of the compounds with a filed dose; 0% is about no effect
# Shiga toxin inh: inhibitors of Shiga toxin in Vero cells; Vero cells, Shiga toxin protein synthesis inhibition reporter; inhibition, % at 38.7 µM; 290,000 tested, 9.2% active; AID 2315; in the data active = inhibition mostly above about 28%, no sharp cut-off; inactive = mostly below about 43%; also: 0% is about no effect
# Tb PYK inh: inhibitors of Trypanosoma brucei pyruvate kinase; TbPYK enzyme, Kinase-Glo Plus ATP luminescence, 45 min; Potency, µM (top dose mostly 76.8 µM), for inactives: top-dose activity, negative = inhibition, usual class: inhibitors; Q57TT1; 410,000 tested, 0.12% active; also: potency is read from the fitted curve at half-maximal effect; % is scaled to controls: 0 for no effect and ±100 for the full control effect; nearly all actives have a fitted effect of over 50% in size
#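 Assay buffer: 50 mM TEA pH 7.2, 100 mM KCl, 10 mM MgCl2, 0.05% BSA, 0.01% Tween-20. Pyruvate kinase from T. brucei plus substrate met compound, then ADP (130 uM final). Luminescence was read post 45 min RT.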
# Numbers without * were called inactive; u = inconclusive; x = no result given. Unless noted, calls follow the shape of the dose curve; as a rule, active = well fitted curve in the direction sought with a large enough effect; inconclusive = small, poorly fitted or top-dose-only effect, or another doubt; inactive = no such curve, though single readings can be large; an effect the other way counts as inactive or inconclusive.
SMILES,FBPA Giardia inh,Sm TGR block,LmPK inh,Cycloheximide cs,Shiga toxin inh,Tb PYK inh
c1ccc(Cc2nc3ccccc3o2)cc1,2.2%,8.1%,-1.0%,19.2,54.7,0.3%
COc1ccc(-c2cn3c(C)c(C(=O)N4CCCc5ccccc54)sc3n2)cc1,x,x,x,x,x,-19.0%
COc1ccc(NC(=O)CN2C(=O)CSc3ccc(S(=O)(=O)N(C)C)cc32)cc1OC,x,16.4%,x,x,x,-7.8%
Nc1nc(O)c2ncn([C@H]3CC[C@@H](CO)O3)c2n1,0.2%,x,x,x,x,x
O=C(CSc1ccccn1)Nc1nonc1[N+](=O)[O-],x,7.08µM*,-9.8%,22.5,15.7,-20.5%
O/N=C\c1cnc(N2CCN(c3ccccc3)CC2)s1,10.0%,5.3%,-1.7%,42.1*,67.6*,0.4%
Cc1ccc(-n2nnnc2SCC(=O)NC(=O)Nc2ccc3c(c2)OCCO3)cc1,-0.4%,-13.2%,0.8%,23.5*,74.8*,-2.0%
CC[C@H](C)[C@H](NC(=O)[C@H](Cc1ccc(O)cc1)NC(=O)[C@H](CCCNC(=N)N)NC(=O)[C@H](CCCNC(=N)N)NC(=O)[C@H](CC(C)C)NC(=O)[C@H](CCC(N)=O)NC(=O)[C@@H](NC(=O)[C@H](CCC(=O)O)NC(=O)[C@H](Cc1ccc(O)cc1)NC(=O)[C@H](CCC(N)=O)NC(=O)[C@H](C)NC(=O)[C@H](CCCNC(=N)N)NC(=O)[C@H](CCC(N)=O)NC(=O)[C@H](CCC(=O)O)NC(=O)[C@H](Cc1cnc[nH]1)NC(=O)[C@@H](NC(=O)[C@H](C)NC(=O)[C@H](Cc1ccc(O)cc1)NC(=O)[C@H](CC(=O)O)NC(=O)CNC(=O)[C@@H]1CCCN1C(=O)[C@H](Cc1ccc(O)cc1)NC(=O)[C@H](CCSC)NC(=O)[C@@H]1CCCN1C(=O)[C@H](CCC(=O)O)NC(=O)[C@H](CC(C)C)NC(=O)[C@@H]1CCCN1C(=O)[C@H](C)N)[C@@H](C)O)[C@@H](C)O)C(=O)N[C@@H](CC(N)=O)C(=O)N[C@H](C(=O)N[C@@H](CC(C)C)C(=O)N[C@H](C(=O)N[C@@H](CCCNC(=N)N)C(=O)N1CCC[C@H]1C(=O)N[C@@H](CCCNC(=N)N)C(=O)N[C@@H](Cc1ccc(O)cc1)C(N)=O)[C@@H](C)O)[C@@H](C)O,-1.1%,x,x,-6.3,-1.1,x
Oc1ccc(-c2n[nH]c(=S)n2Cc2ccccc2)cc1,-4.9%,1.7%,8.91µM*,-0.4,-11.6,u
COc1cc(/C=N/NC(=O)c2cccnc2)ccc1OC(=O)c1ccc([N+](=O)[O-])cc1,-0.9%,-9.4%,-0.4%,-2.9,-5.1,0.3%
Cc1ccc2c(CC(=O)N(Cc3ccc(Cl)cc3)Cc3ccco3)coc2c1,x,u,x,x,x,1.9%
CCN(Cc1ccccc1)S(=O)(=O)c1ccc(-c2coc(C)n2)cc1,x,-4.6%,x,x,x,3.7%
CN(C)CCSc1nnc(-c2ccccc2)o1,-7.9%,-2.9%,1.7%,38.9*,57.0*,1.3%
O=C(N/N=C/c1ccc(F)cc1)c1ccccc1,-5.3%,2.0%,-18.4%,32.7*,125.7*,-10.1%
O=C(CSc1nnc(-c2cnccn2)n1Cc1ccco1)Nc1ccc(Br)cc1,-0.3%,u,0.0%,-3.0,-8.7,-5.2%
Cc1ccc(-n2nc(C(=O)NC(C)C)c(=O)n(C)c2=O)cc1,x,-5.1%,x,x,x,-0.5%
Cc1ccccc1C(=O)O/N=C(\N)c1cccc([N+](=O)[O-])c1,-15.0%,10.6%,-7.2%,65.4*,99.5*,2.4%
CCC1S/C(=N/N=C/c2ccco2)N(Cc2ccccc2C)C1=O (stereo not given),0.5%,39.8µM*,-1.5%,9.4,38.4*,-0.6%
CN(CC(=O)NCCc1ccccc1)S(=O)(=O)c1ccc(Br)s1,7.6%,-6.9%,-6.0%,27.7*,46.4*,-1.0%
COc1ccccc1CNC(=O)Cn1ncn2c(cc3sccc32)c1=O,x,-8.8%,x,x,x,-6.2%
O=C(c1cc2cc(F)ccc2[nH]1)N1CCc2ccccc21,-12.5%,-0.6%,3.4%,34.2*,74.3*,-12.0%
Cc1ccc(NC(=O)CSc2nc3ccccc3n2CC(=O)N2CCC(C)CC2)cc1C,x,-7.9%,x,x,x,-0.1%
COc1ccc(Nc2c3c(nc4nncn24)CCC3)cc1Cl,x,-16.3%,x,x,x,-2.0%
Cc1ccc(C2C(C#N)=C(N)SC(N)=C2C#N)o1,u,22.4µM*,5.9%,-3.6,23.3,x
O=C(N/N=C/c1ccncc1)c1cccc(N/N=C/c2ccncc2)c1,1.7%,6.1%,1.3%,3.0,15.5,-1.0%
SMILES,FBPA Giardia inh,Sm TGR block,LmPK inh,Cycloheximide cs,Shiga toxin inh,Tb PYK inh
Cc1ccc(C)c(OCc2ccc(C(=O)Nc3ccc([N+](=O)[O-])cn3)o2)c1,x,-9.2%,x,x,x,0.0%
CCN(CCn1cccn1)C(=O)c1cc(COc2ccccc2SC)on1,x,-30.3%,-4.7%,64.7*,94.0*,-3.8%
COc1cccc(-c2cc(C(=O)N3CCN(c4ccc(F)cc4)CC3)no2)c1,-2.7%,-9.4%,0.7%,-2.0,-17.0,-5.3%
COc1ccc(-n2c(C)cc(C(=O)COC(=O)c3cc(NC(=O)c4cccs4)c(OC)c(OC)c3)c2C)cc1,9.5%,-18.4%,3.9%,-1.5,16.7,3.7%
COc1cc(C=Cc2nnc3c4ccccc4cnn23)cc(OC)c1OC,x,x,x,x,x,1.8%
CCOc1ccc(C2C(C(=O)c3cccs3)=C(O)C(=O)N2Cc2cccnc2)cc1 (stereo not given),4.6%,0.9%,-2.2%,6.6,15.1,-7.5%
